Assay results from the supplement of paper PMC6555819.

Legend:
Experiment in all cases: PBM binding z-score (relative to random genomic background probes); higher = stronger binding; sequences stand for … in GC…GCGATTGACAGCGTAGAATGAAGG
[1] = tested on: PPARg:RXRa DBDmut IVT, anti-RXR (DBD mutation: RXRa K156A/R161A, NR concentration 270 nM, RXRa partner concentration 90 nM)
Outline: (§1)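 The probes on custom Agilent 4×180K protein-binding microarrays were double-stranded, with 34-nt variable regions bearing direct-repeat seeds, single-nucleotide variants, half-site ablations and random human genomic background sequences. Incubation lasted 1 h with ligand-free nuclear receptor dimers in PBS pH 7.4, 2% milk, 0.02% Triton X-100, 1 mM DTT, 0.2 mg/mL BSA and 0.4 mg/ml salmon testes DNA. Antibodies against each partner (one per run) detected bound dimers, and fluorescence scans were regression-normalized. Binding z-scores take the random background probes as reference.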

[2] = tested on: PPARg:RXRa IVT, anti-PPARg (NR concentration 270 nM, RXRa partner concentration 90 nM)
Outline: as §1

[3] = tested on: PPARg DBDmut:RXRa IVT, anti-PPARg (DBD mutation: PPARg1 K132A/R137A, NR concentration 270 nM, RXRa partner concentration 90 nM)
Outline: as §1

[4] = tested on: PPARg DBDmut IVT, anti-PPARg (DBD mutation: PPARg1 K132A/R137A, NR concentration 270 nM)
Outline: as §1

[5] = tested on: PPARg homodimer (NR concentration 180 nM)
Outline: as §1

[6] = tested on: PXR:RXRa (NR concentration 270 nM, RXRa partner concentration 90 nM)
Outline: as §1

[7] = tested on: PXR homodimer (NR concentration 270 nM)
Outline: as §1

[8] = tested on: RARa homodimer (NR concentration 270 nM)
Outline: as §1

[9] = tested on: RARb:RXRa (NR concentration 270 nM, RXRa partner concentration 90 nM)
Outline: as §1

[10] = tested on: RARa:RXR (NR concentration 270 nM, RXRa partner concentration 90 nM)
Outline: as §1

| Sequence | PBM binding z-score [1] | PBM binding z-score [2] | PBM binding z-score [3] | PBM binding z-score [4] | PBM binding z-score [5] | PBM binding z-score [6] | PBM binding z-score [7] | PBM binding z-score [8] | PBM binding z-score [9] | PBM binding z-score [10] |
| --- | --- | --- | --- | --- | --- | --- | --- | --- | --- | --- |
| ATCGAAAGGTCGTGAGGTGTGTATACAGAAAGGC | 0.0315 | 2.26 | 1.54 | 0.468 | 2.59 | 3.12 | -0.215 | 0.71 | 3.97 | – |
| CCAGAAAGGTGAAAGGTAACTCAGTCTGGTACGC | 4.19 | 4.68 | 0.791 | 0.428 | 1.51 | 2.26 | 0.172 | 0.674 | 3.3 | – |
| CCAGACAGGTGAAAGGTCACTCAGTCTGGTACGC | 2.78 | 5.19 | 0.814 | 0.242 | 3.92 | 5.74 | 1.88 | 1.75 | 4.91 | – |
| GCTTACGGGTCAAAGGTTATAGTATGAATAGAAT | 4.49 | 5.45 | 1.28 | 1.07 | 1.98 | 6.29 | 0.804 | 0.757 | 4.25 | – |
| CAATCTAGGTCACGAAAGGTCAAAGTCGAATGAC | 8.53 | 9.13 | 5.67 | 4 | 6.67 | 7.2 | 3.37 | 4.3 | 5.76 | – |
| TCTTATAGATCAATAGAGGTTAAGAAAGTGCGCT | 1.88 | 0.653 | 0.623 | 0.528 | 1.11 | – | 0.488 | 0.901 | 1.03 | 1.99 |
| CAAGCTAGGTCAAAGGTCAAAGTCGAGCCAACCA | 5.45 | 6.94 | 1.27 | -0.285 | 5.21 | – | 1.5 | 2.23 | 6.05 | 9.03 |
| AGAACGAGGGCAATGAGTTCATAGCACGGGTGGC | 3.4 | 3.12 | 0.564 | 0.148 | 0.482 | – | 15.2 | 0.017 | 2.79 | 2.56 |
| TCTCGGAGGTCACGAAGGTCAGAGCTTTCCAGAG | 4.48 | 6.17 | 0.14 | -0.128 | 4.35 | – | 9.02 | 1.11 | – | 6.63 |
| CAAACTAGGTCACCGGGAGGTCAAAGTCCGCATG | 8.47 | 9.02 | 1.69 | 0.534 | 6.45 | – | 4.09 | 3.15 | 5.16 | 7.76 |
| ATATGTAGGTAACATCCGGGTCATTCAGGCTATG | 6.71 | 7.04 | 2.61 | 1.59 | 1.75 | 3.14 | 2.16 | 0.771 | 1.66 | – |
| ACTAGTTGTTCAGCTGAGGTCACACACAATTCGG | 0.514 | 2.19 | 0.853 | 0.948 | 2.16 | 4.83 | 1.87 | 1.09 | 3.28 | – |
| CCGTACGGGTCAAGGTTATAGCACGGGTGGTACG | 0.0598 | 2.11 | -0.559 | -1.41 | 1.37 | – | 0.0308 | -0.0555 | 4.09 | 4.49 |
| CCGACGGGGGCAGAAAGGTTACCATACCATCCGG | 0.901 | 2.55 | 3.18 | 2.71 | 2.43 | – | 2.06 | 0.566 | – | 3.91 |
| CTCGAAAGGTCGTCCTCAGGTGAGTATACCAAAC | 0.175 | 1.77 | 0.216 | -0.144 | 1.94 | – | 0.134 | -0.0286 | 3.8 | 4.1 |
| ATCTCTAGGTTAAAGTTCAGTGAATCCCGAGGAT | 4.45 | 5.47 | 1.98 | 1.29 | 2.11 | – | 1.85 | 1.65 | 3.28 | 3.99 |
| CGTCCAAGGTAAGAGAGGTCAGTGAATGCCGAGT | 0.589 | 0.75 | -1.12 | -1.45 | 1.77 | – | 1.61 | 0.562 | – | 3.12 |
| TAGCCTAGGTCACGGGCCAGTATACCACGCGAAC | 2.44 | 5.21 | 0.69 | 0.437 | 1.4 | 2.28 | -0.694 | 0.351 | 4.59 | – |
| ATCGAAAGGGCGTGAGGTGAGTATACAGAAAGGC | -0.47 | 1.02 | 0.673 | 0.814 | 0.257 | – | 0.256 | 0.276 | 1.89 | 1.08 |
